Records with an inconclusive call do not appear. Entries that show only a call come without a potency. Calls of active or inactive are those of the source. Calls follow the shape of the dose curve; as a rule, active = well fitted curve in the direction sought with a large enough effect; inconclusive = small, poorly fitted or top-dose-only effect, or another doubt; inactive = no such curve, though single readings can be large; an effect the other way counts as inactive or inconclusive.
These molecules were tested against Rap guanine nucleotide exchange factor 4 (Homo sapiens) (UniProt Q8WZA2) (assay: Confirmatory qHTS for agonist of cAMP-regulated guanine nucleotide exchange factor 4 (EPAC2) (AID 1645884;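 also: nucleotide exchange releases bodipy-GDP from Rap1 and this lowers its fluorescence; nearly all actives have a fitted effect of over 65% in size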)). Details: EPAC2 GEF activity, Rap1B-BODIPY-GDP fluorescence; series mostly up to 154 µM.
Potency is read from the fitted curve at half-maximal effect.

Sequence of Rap guanine nucleotide exchange factor 4 (Homo sapiens) (Q8WZA2 whole entry, looked up): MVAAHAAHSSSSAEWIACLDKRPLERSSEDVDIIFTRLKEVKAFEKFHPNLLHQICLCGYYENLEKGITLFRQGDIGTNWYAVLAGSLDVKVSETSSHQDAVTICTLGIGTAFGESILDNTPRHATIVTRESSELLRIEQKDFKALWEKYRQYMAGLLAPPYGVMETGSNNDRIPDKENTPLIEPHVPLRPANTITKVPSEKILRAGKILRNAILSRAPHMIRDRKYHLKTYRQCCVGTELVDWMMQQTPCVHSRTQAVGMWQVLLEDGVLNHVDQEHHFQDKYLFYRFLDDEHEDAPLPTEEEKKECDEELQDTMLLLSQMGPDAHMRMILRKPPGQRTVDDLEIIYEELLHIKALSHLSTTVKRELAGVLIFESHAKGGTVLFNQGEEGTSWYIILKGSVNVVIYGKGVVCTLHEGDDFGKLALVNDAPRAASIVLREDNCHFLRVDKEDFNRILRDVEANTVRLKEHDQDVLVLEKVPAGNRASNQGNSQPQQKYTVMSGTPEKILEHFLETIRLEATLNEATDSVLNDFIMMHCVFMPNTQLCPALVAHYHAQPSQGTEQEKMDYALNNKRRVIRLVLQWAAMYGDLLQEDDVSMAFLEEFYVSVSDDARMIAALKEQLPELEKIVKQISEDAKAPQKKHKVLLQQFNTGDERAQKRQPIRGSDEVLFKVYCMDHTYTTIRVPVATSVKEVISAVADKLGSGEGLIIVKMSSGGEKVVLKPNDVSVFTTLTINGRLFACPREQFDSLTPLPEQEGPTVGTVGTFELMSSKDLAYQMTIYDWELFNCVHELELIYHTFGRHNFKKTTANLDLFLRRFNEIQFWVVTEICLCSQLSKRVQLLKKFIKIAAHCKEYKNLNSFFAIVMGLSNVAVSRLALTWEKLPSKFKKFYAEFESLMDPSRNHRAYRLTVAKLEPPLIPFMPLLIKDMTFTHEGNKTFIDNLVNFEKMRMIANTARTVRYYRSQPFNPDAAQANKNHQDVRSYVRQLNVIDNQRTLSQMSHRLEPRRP

SMILES | Potency
COC1/C=C/OC2(C)Oc3c(C)c(O)c4c(O)c(c(/C=N/N5CCN(C)CC5)c(O)c4c3C2=O)NC(=O)/C(C)=C/C=C/C(C)C(O)C(C)C(O)C(C)C(OC(C)=O)C1C (centres undefined) | inactive
COc1ccc2c(c1)OCC(Cc1ccc(OC)c(OC)c1)C2=O (centres undefined) | inactive
Cc1nn(C)cc1N1C(=O)c2cccc3c(N)ccc(c23)C1=O | 100 µM (active)
CCN1/C(=C\c2ccc3ccccc3[n+]2CC)Sc2cc(C)ccc21 | inactive

What follows are molecules tested against Rap guanine nucleotide exchange factor 4 (Homo sapiens) (UniProt Q8WZA2) (assay: Confirmatory qHTS for antagonist of cAMP-regulated guanine nucleotide exchange factor 4 (EPAC2) (AID 1645885; also: nearly all actives have a fitted effect of over 25% in size)). Details: EPAC2 Rap1B-BODIPY-GDP exchange fluorescence, biochemical; series mostly up to 12.7 µM.

SMILES | Potency | outcome
COc1ccc(Cl)cc1C1CC(=O)Nc2cc3c(cc21)OCCO3 (centres undefined) | inactive | 
COc1ccc(C(=O)NCCn2cc(SCc3cccc(F)c3)c3ccccc32)cc1OC | inactive | 
Cc1ccccc1C1(O)c2ccccc2-c2ccccc21 | inactive | 
Cc1ccccc1OCC(=O)Nc1ccc(C(=O)OCc2cc(=O)n3c(C)csc3n2)cc1 | inactive | 
COc1ccc(CNc2ncnc3onc(-c4ccc(F)cc4)c23)cc1 | inactive | 
CCn1c(SCC(=O)c2ccc(O)c(O)c2)nnc1-c1ccccc1OC | 9.53 µM (active) | 
O=C1CN(C(=O)c2c(F)cccc2Cl)C(c2ccc(F)cc2)c2cc(Br)ccc2N1 (centres undefined) | inactive | 
O=C(Nc1ccc(-c2cn3ccccc3n2)cc1)c1cccs1 | inactive | 
COc1cccc2cc(/C(=N/O)c3ccccc3)oc12 | inactive | 
N#C/C(=C\c1ccc(-c2ccccc2C(=O)O)o1)c1nc2ccccc2[nH]1 |  | inactive [at 12.7 µM]
O=C(Cn1c(=O)c2ccccc2n(CC(=O)Nc2ccc(Cl)cc2)c1=O)NCCc1ccccc1 | inactive | 
Cc1ccc(C)c(Oc2nc3c(c(=O)n(C)c(=O)n3C)n2Cc2ccccc2)c1 | inactive | 
O=C(CSc1nc2ccccc2o1)N/N=C/c1ccc(O)c(O)c1 | inactive | 
COc1ccc2c(c1)Cc1sc(NC(=O)c3ccccc3Br)nc1-2 |  | inactive [at 12.7 µM]
Cc1ccc2c(c1)-c1c(cnn1CC(=O)N1CCN(c3cccc(C(F)(F)F)c3)CC1)CO2 |  | inactive [at 12.7 µM]
CCOC(=O)Nc1cc2c(c(N)n1)N=C(c1ccccc1)CN2 | inactive | 
O=C(Nc1cccc(S(=O)(=O)NCc2ccco2)c1)c1cc(-c2ccccc2)nc2ccccc12 | inactive | 
CC(=O)Nc1ccc(Nc2nnc(-c3ccc(O)cc3)c3ccccc23)cc1 | inactive | 

SMILES | Potency | outcome
Cc1ccc(C)c(CN2C(=O)C(O)(c3c[nH]c4ccccc34)c3ccccc32)c1 (centres undefined) |  | inactive [at 12.7 µM]
COc1ccc(-c2ccc(C(=O)NC(C)C)c3occc23)c(C)c1 | inactive | 
Cc1nn(-c2ccccc2)c2nc(N)c(C#N)c(-c3ccc(O)c(O)c3)c12 | inactive | 
N/C(CSc1nc(-c2ccccc2)c(-c2ccccc2)o1)=N\O | 16.9 µM (active) | 
CCOc1ccccc1C(=O)N1CCc2cc(OC)c(OC)cc2C1COc1ccc(OC)cc1 (centres undefined) | inactive | 
Cc1cc[n+](-c2[nH]c(=O)sc2/C=N/N=C(\[O-])c2ccccc2)cc1 | inactive | 
Cc1csc2nc(-c3cccc(NC(=O)c4cccc(F)c4)c3)cn12 | inactive | 
Cc1cc(C)c2c(CN3CCCC3)cc(=O)oc2c1 | inactive | 
O=C(c1ccccc1Cc1ccccc1)N1CCN(S(=O)(=O)c2ccccc2Br)CC1 | inactive | 
Cc1nc2ccccc2c2oc(C(=O)Nc3ccc4c(c3)OCCO4)cc12 | inactive | 
O=[N+]([O-])c1cccc(S(=O)(=O)Nc2cccc(-c3ccc(N4CCCC4)nn3)c2)c1 |  | inactive [at 12.7 µM]
Clc1ccc(OCCn2c(-c3ccco3)nc3ccccc32)cc1 | inactive | 
O=c1[nH]c(Nc2ccc(F)cc2)cc2ccccc12 | inactive | 
CCc1ccc(CNC(=O)Cn2nc(C)n3c(cc4cc(C)ccc43)c2=O)cc1 |  | inactive [at 12.7 µM]
O=C(Nc1ccccc1N1CCCCC1)C1=COCCO1 | inactive | 
COc1ccccc1CN(C)C(=O)C(c1ccccc1)c1ccccc1 | inactive | 
O=c1c2ccccc2c(C=Nc2ccc(O)cc2)c(O)n1-c1nccs1 | inactive | 
